Where a name gives a salt, the structure may show the parent alone.
test system: Danio rerio larvae (5 dpf); experiment: startle response to 20-s acoustic pulses, difference vs DMSO (percentage points (treated minus DMSO)); higher = more of the behaviour than the DMSO vehicle control; settings: 10 µM; exposure time: 3 h pre-incubation + 3 h imaging
Protocol: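 5-dpf wild-type zebrafish larvae were imaged in 96-well plates. They were treated with 190 Tocris FDA-approved drugs at 10 µM (1 µl/ml DMSO) for 3 h before and 3 h during imaging at 28.5 °C, 48 larvae per drug. Automated image analysis gave % time moving and optomotor responses. Values are drug group mean minus DMSO vehicle mean (n=844), in percentage points, for 10 behaviours.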

SMILES	startle response to 20-s acoustic pulses
O=C(O)CCCc1ccccc1 [Sodium 4-Phenylbutyrate]	-5.04
CN[C@H]1CC[C@@H](c2ccc(Cl)c(Cl)c2)c2ccccc21 [Sertraline hydrochloride]	1.74
CC(=O)Nc1ccc(O)cc1 [Acetaminophen]	-1.63
O=C(O)C[C@H](O)C[C@H](O)/C=C/c1c(C2CC2)nc2ccccc2c1-c1ccc(F)cc1 [Pitavastatin calcium]	1.52
CN(C)CCc1c[nH]c2ccc(C[C@H]3COC(=O)N3)cc12 [Zolmitriptan]	2.21
CCOC(=O)C1=C(COCCN)NC(C)=C(C(=O)OC)C1c1ccccc1Cl (stereo not given) [Amlodipine besylate]	0.195
O=C1CCc2ccc(OCCCCN3CCN(c4cccc(Cl)c4Cl)CC3)cc2N1 [Aripiprazole]	-4.17
CCOc1nc2cccc(C(=O)O)c2n1Cc1ccc(-c2ccccc2-c2nnn[nH]2)cc1 [Candesartan]	10.6
C/C(O)=C(\C#N)C(=O)Nc1ccc(C(F)(F)F)cc1 [Teriflunomide]	-4.42
CC(C)c1ccc2oc3nc(N)c(C(=O)O)cc3c(=O)c2c1 [Amlexanox]	0.978
COCCCOc1cc(C[C@@H](C[C@H](N)[C@@H](O)C[C@H](C(=O)NCC(C)(C)C(N)=O)C(C)C)C(C)C)ccc1OC [Aliskiren hemifumarate]	-0.0432
CCCCCCCCc1ccc(CCC(N)(CO)CO)cc1	-1.81
CCOC(=O)c1ncn2c1CN(C)C(=O)c1cc(F)ccc1-2 [Flumazenil]	-1.57
COc1cccc2c1C(=O)c1c(O)c3c(c(O)c1C2=O)C[C@@](O)(C(=O)CO)C[C@@H]3O[C@H]1C[C@H](N)[C@H](O)[C@H](C)O1 [Doxorubicin hydrochloride]	3.62
OCCN(CCO)c1nc(N2CCCCC2)c2nc(N(CCO)CCO)nc(N3CCCCC3)c2n1 [Dipyridamole]	6.96
CNS(=O)(=O)Cc1ccc2[nH]cc(CCN(C)C)c2c1 [Sumatriptan succinate]	3.19
Cc1cn([C@H]2C=C[C@@H](CO)O2)c(=O)[nH]c1=O [Stavudine]	-0.918
CC(C)(C#N)c1cc(Cn2cncn2)cc(C(C)(C)C#N)c1 [Anastrozole]	-0.38
Nc1cc(N2CCCCC2)nc(N)[n+]1[O-] [Minoxidil]	-2.65
CCCCCOC(=O)Nc1nc(=O)n([C@@H]2O[C@H](C)[C@@H](O)[C@H]2O)cc1F [Capecitabine]	3

SMILES	startle response to 20-s acoustic pulses
Cc1nnc(C(C)C)n1C1C[C@H]2CC[C@@H](C1)N2CC[C@H](NC(=O)C1CCC(F)(F)CC1)c1ccccc1 (stereo in doubt) [Maraviroc]	-4.61
CC1CNc2c(cccc2S(=O)(=O)N[C@@H](CCCNC(=N)N)C(=O)N2CC[C@@H](C)C[C@@H]2C(=O)O)C1 (stereo not given in full) [Argatroban]	2.94
CS(=O)(=O)CCNCc1ccc(-c2ccc3ncnc(Nc4ccc(OCc5cccc(F)c5)c(Cl)c4)c3c2)o1 [Lapatinib]	-0.481
CCCc1nc(C(C)(C)O)c(C(=O)O)n1Cc1ccc(-c2ccccc2-c2nnn[nH]2)cc1 [Olmesartan]	7.62
Brc1c(NC2=NCCN2)ccc2nccnc12	-4.57
C[C@H](Cc1cc2c(c(C(N)=O)c1)N(CCCO)CC2)NCCOc1ccccc1OCC(F)(F)F [Silodosin]	2.96
CC(CCc1ccc(O)cc1)NCCc1ccc(O)c(O)c1 (stereo not given) [Dobutamine hydrochloride]	2.42
O=C(Nc1c(Cl)cncc1Cl)c1ccc(OC(F)F)c(OCC2CC2)c1 [Roflumilast]	1.99
C[C@@H](O[C@H]1OCCN(Cc2n[nH]c(=O)[nH]2)[C@H]1c1ccc(F)cc1)c1cc(C(F)(F)F)cc(C(F)(F)F)c1 [Aprepitant]	-6.92
CN1CCC[C@@H]1Cc1c[nH]c2ccc(CCS(=O)(=O)c3ccccc3)cc12 [Eletriptan hydrobromide]	1.42
C=CC(=O)N1CCC[C@@H](n2nc(-c3ccc(Oc4ccccc4)cc3)c3c(N)ncnc32)C1 [Ibrutinib]	3.06
CCc1c2c(nc3ccc(OC(=O)N4CCC(N5CCCCC5)CC4)cc13)-c1cc3c(c(=O)n1C2)COC(=O)[C@]3(O)CC	1.92
CO[C@H]1/C=C/O[C@@]2(C)Oc3c(C)c(O)c4c(O)c(c5c(nc6cc(C)ccn65)c4c3C2=O)NC(=O)/C(C)=C\C=C\[C@H](C)[C@H](O)[C@@H](C)[C@@H](O)[C@@H](C)[C@H](OC(C)=O)[C@@H]1C [Rifaximin]	2.34
CCCN(CCc1cccs1)[C@H]1CCc2c(O)cccc2C1 [Rotigotine hydrochloride]	-4.68
O=C(c1ccc(OCCN2CCCCC2)cc1)c1c(-c2ccc(O)cc2)sc2cc(O)ccc12 [Raloxifene hydrochloride]	1.88
CC(=O)O[C@H]1C(=O)[C@@]2(C)[C@H]([C@H](OC(=O)c3ccccc3)[C@]3(O)C[C@H](OC(=O)[C@H](O)[C@@H](NC(=O)c4ccccc4)c4ccccc4)C(C)=C1C3(C)C)[C@]1(OC(C)=O)CO[C@@H]1C[C@@H]2O [Taxol]	-0.529
C[C@H]1O[C@H](O[C@H]2[C@H](O)[C@@H](O)[C@@H](O[C@H]3[C@H](O)[C@@H](O)C(O)O[C@@H]3CO)O[C@@H]2CO)[C@H](O)[C@@H](O)[C@@H]1N[C@H]1C=C(CO)[C@@H](O)[C@H](O)[C@H]1O (stereo not given in full) [Acarbose]	-6.81
CN1CC2c3ccccc3Oc3ccc(Cl)cc3C2C1 (stereo not given) [Asenapine maleate]	-6.44
COc1cc([C@@H]2c3cc4c(cc3[C@@H](O[C@@H]3O[C@@H]5CO[C@@H](C)O[C@H]5[C@H](O)[C@H]3O)[C@H]3COC(=O)[C@H]23)OCO4)cc(OC)c1O [Etoposide]	-1.98
CC(C)N(CCCCOCC(=O)NS(C)(=O)=O)c1cnc(-c2ccccc2)c(-c2ccccc2)n1 [Selexipag]	-1.31
